Activity calls are given as the source filed them.
Key:
[1] = system: Plasmodium falciparum Sir2 (PF13_0152, Sir2A); experiment: pfSir2 binders on small-molecule microarrays, primary screen, biochemical, small-molecule microarray, 635 nm fluorescence (AID 1098); settings: small-molecule microarray binding, fluorescence 635 nm; higher = more signal;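 note: score merges spot fluorescence intensity with its signal-to-noise ratio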
[2] = small-molecule microarray binders of probe aDKK1, primary screen, biochemical, biotinylated probe, 635/667 nm fluorescence (AID 1099); settings: higher = more signal;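 note: score merges 667nm spot fluorescence with signal to noise across triplicate slides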
[3] = small-molecule microarray binders of probe aCHRDL2, primary screen, biochemical, biotinylated probe, 635/667 nm fluorescence (AID 1100); settings: higher = more signal
[4] = splicing luciferase reporter signal modulators, primary screen, spliceosome inhibition project, cell-based, HEK293, splice +/- reporter (AID 1101); settings: luminescence, 24 h, higher = more signal, called active from +8 up or from −8 down;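 note: HEK293 cells carrying a splicing-competent luciferase reporter gene; test concentration not given here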
[5] = target: Fibroblast growth factor 10 (Homo sapiens) (UniProt O15520); experiment: FGF10 binders on small-molecule microarrays, primary screen, biochemical, small-molecule microarray, 635 nm fluorescence (AID 1102); settings: FGF10 binding, fluorescence 635 nm, higher = more signal
Sequence of Fibroblast growth factor 10 (Homo sapiens) (O15520 whole entry, looked up): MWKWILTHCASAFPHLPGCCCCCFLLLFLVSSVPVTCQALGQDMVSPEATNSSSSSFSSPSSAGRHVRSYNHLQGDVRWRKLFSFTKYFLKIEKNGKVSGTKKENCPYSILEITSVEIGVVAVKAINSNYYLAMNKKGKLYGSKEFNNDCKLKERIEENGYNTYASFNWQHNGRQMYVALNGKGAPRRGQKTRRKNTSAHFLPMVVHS

[6] = system: glycogen synthase kinase-3 (GSK3A per assay name; protocol says GSK3B); experiment: GSK3 binders on small-molecule microarrays, primary screen, biochemical, small-molecule microarray, 635 nm fluorescence, GSK3A (AID 1103); settings: small-molecule microarray binding, fluorescence 635 nm; higher = more signal; note: the record names both GSK3A and GSK3B
[7] = target: Epidermal growth factor receptor (Homo sapiens) (UniProt P00533); experiment: EGFR binders on small-molecule microarrays, primary screen, biochemical, small-molecule microarray, 635 nm fluorescence (AID 1104); settings: EGFR binding, higher = more signal;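 note: score merges 667 nm emission intensity with spot signal to noise over triplicate slides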
Sequence of Epidermal growth factor receptor (Homo sapiens) (P00533 whole entry, looked up): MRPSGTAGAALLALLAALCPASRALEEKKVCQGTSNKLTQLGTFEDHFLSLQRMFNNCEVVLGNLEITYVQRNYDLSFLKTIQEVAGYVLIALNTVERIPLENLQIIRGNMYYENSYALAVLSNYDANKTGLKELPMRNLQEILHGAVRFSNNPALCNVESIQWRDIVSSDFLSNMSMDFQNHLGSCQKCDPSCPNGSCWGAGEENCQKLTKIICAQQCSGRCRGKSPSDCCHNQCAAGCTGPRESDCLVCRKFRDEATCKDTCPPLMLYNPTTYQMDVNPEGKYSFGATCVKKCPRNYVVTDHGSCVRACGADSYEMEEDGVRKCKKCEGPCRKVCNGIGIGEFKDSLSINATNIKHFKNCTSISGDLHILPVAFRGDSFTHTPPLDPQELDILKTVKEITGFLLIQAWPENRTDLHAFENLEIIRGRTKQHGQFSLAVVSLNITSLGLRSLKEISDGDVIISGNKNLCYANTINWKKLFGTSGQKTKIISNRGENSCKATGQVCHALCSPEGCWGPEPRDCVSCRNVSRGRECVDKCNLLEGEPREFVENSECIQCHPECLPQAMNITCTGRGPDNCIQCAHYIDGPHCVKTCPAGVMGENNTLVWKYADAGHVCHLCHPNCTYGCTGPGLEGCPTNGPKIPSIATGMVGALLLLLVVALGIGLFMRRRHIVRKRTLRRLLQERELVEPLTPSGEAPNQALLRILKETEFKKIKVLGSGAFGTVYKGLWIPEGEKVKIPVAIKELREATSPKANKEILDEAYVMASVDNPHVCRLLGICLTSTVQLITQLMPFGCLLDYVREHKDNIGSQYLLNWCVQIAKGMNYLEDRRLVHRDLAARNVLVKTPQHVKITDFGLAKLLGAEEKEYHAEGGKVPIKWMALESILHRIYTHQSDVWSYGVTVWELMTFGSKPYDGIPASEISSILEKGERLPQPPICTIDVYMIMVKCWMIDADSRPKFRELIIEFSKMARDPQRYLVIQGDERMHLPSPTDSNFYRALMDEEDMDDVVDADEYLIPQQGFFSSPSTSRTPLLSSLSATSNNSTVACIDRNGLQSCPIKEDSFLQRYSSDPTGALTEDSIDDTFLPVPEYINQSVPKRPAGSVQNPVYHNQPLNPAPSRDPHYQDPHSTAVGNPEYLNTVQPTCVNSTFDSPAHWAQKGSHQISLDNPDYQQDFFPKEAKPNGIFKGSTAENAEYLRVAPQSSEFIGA

[8] = target: Follistatin-related protein 3 (Homo sapiens) (UniProt O95633); experiment: FSTL3 binders on small-molecule microarrays, primary screen, biochemical, small-molecule microarray, 635 nm fluorescence (AID 1105); settings: FSTL3 binding, higher = more signal;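 note: score merges emission near 667 nm and signal to noise per printed spot across three slides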
Sequence of Follistatin-related protein 3 (Homo sapiens) (O95633 whole entry, looked up): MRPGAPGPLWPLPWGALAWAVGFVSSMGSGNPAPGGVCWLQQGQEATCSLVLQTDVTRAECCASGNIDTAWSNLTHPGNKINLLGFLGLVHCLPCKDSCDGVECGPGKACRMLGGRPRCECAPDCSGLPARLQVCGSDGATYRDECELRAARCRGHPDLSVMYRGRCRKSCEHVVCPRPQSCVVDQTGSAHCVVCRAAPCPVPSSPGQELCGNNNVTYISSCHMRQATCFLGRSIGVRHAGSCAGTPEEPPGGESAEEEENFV

[9] = target: Dickkopf-related protein 1 (Homo sapiens) (UniProt O94907); experiment: DKK1 binders on small-molecule microarrays, primary screen, biochemical, small-molecule microarray, 635 nm fluorescence scan (AID 1106); settings: DKK1 binding, higher = more signal;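 note: score merges emission near 667 nm with signal to noise over three replicate slides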
Sequence of Dickkopf-related protein 1 (Homo sapiens) (O94907 whole entry, looked up): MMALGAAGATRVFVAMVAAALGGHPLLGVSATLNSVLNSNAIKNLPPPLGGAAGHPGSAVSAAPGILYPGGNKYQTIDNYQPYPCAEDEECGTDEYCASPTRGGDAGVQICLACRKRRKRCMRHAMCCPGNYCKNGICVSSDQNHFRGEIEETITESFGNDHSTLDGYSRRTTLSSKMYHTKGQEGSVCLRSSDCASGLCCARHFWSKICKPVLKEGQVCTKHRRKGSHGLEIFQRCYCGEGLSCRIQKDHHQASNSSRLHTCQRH

[10] = system: Inhibin beta A chain (activin A); experiment: INHBA (activin A) binders on microarrays, primary screen, biochemical, small-molecule microarray, 635 nm fluorescence scan (AID 1107); settings: small-molecule microarray binding, higher = more signal;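 note: mouse activin A protein probed at 4.33 µg/mL on printed slides; score merges bound-protein fluorescence near 667 nm with spot signal-to-noise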
[11] = system: Human papillomavirus type 1a protein E7 (residues 44-93); experiment: HPV1a E7 fragment binders on microarrays, primary screen, biochemical, small-molecule microarray, residues 44-93, 635 nm fluorescence (AID 1108); settings: small-molecule microarray binding, fluorescence 635 nm; higher = more signal;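 note: E7 fragment applied at 1 µg/mL in TBST for 1 h at 4 C; score combines spot fluorescence with its signal to noise ratio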
[12] = modulators of HCV replicon luciferase signal, primary screen, HCV replication inhibitor project, Huh7 cells, luciferase reporter (AID 1109); settings: 48 h, higher = more signal;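 note: huh7 hepatoma cells harbouring a luciferase neomycin HCV replicon reporter; luciferase luminescence as measure of HCV replicon replication; test concentration not given here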
[13] = target: Left-right determination factor 2 (Homo sapiens) (UniProt O00292); experiment: LEFTY2 binders on small-molecule microarrays, primary screen, biochemical, small-molecule microarray, 635 nm fluorescence scan (AID 1110); settings: LEFTY2 binding, higher = more signal
Sequence of Left-right determination factor 2 (Homo sapiens) (O00292 whole entry, looked up): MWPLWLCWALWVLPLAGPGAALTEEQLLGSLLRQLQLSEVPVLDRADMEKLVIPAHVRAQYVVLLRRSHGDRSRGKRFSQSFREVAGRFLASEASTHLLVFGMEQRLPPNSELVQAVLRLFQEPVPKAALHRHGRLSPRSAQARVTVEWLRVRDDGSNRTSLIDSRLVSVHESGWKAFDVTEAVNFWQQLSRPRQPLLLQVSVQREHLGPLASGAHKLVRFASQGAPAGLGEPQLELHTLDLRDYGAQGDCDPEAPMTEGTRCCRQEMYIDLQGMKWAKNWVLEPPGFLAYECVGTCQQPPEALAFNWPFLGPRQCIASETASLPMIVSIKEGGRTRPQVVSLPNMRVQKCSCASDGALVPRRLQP

[14] = target: Calmodulin-1 (Homo sapiens) (UniProt P0DP23); experiment: CALM1 binders on microarrays, EGTA buffer, profiling panel, biochemical, small-molecule microarray, Cy5-labelled CALM1 (AID 1111); settings: Cy5-CALM1 binding fluorescence, higher = more signal;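 note: labelled calmodulin applied in Tris saline Tween buffer holding calcium plus EGTA and DTT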
[15] = target: Calmodulin-1 (Homo sapiens) (UniProt P0DP23); experiment: calcium-bound CALM1 binders on microarrays, profiling panel, artefact control for SMM control-protein annotation, biochemical, small-molecule microarray, Cy5-labelled CALM1, plus calcium (AID 1112); settings: Cy5-CALM1 binding fluorescence, higher = more signal;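 note: score merges spot fluorescence with signal to noise from triplicate slides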
[16] = small-molecule microarray binders of probe aWnt5a, primary screen, biochemical, biotinylated probe, 635/667 nm fluorescence (AID 1113); settings: higher = more signal;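 note: score merges 667 nm fluorescence intensity with signal-to-noise per printed feature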
[17] = small-molecule microarray binders of probe aShh, primary screen, biochemical, biotinylated probe, 635/667 nm fluorescence (AID 1114); settings: higher = more signal;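 note: probe is biotin-labelled aShh protein from a stem cell growth factor screen; measures binding of labelled protein to compounds printed on the slide; score merges feature fluorescence at 667 nm with signal-to-noise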
[18] = small-molecule microarray binders of probe aNog, primary screen, biochemical, biotinylated probe, 635/667 nm fluorescence (AID 1115); settings: higher = more signal;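 note: probe is biotinylated aNog protein used at 0.15 µg/mL for 1 h at 4 C; z-score combines 667 nm fluorescence of each spot with its signal to noise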
[19] = target: Torsin-1A-interacting protein 1 (Homo sapiens) (UniProt Q5JTV8); experiment: LAP1 binders from COS7 cell lysate, primary screen, small-molecule microarray, 635/667 nm fluorescence (AID 1116); settings: COS7-hLAP1 lysate binding, 635 nm fluorescence, higher = more signal
Sequence of Torsin-1A-interacting protein 1 (Homo sapiens) (Q5JTV8 whole entry, looked up): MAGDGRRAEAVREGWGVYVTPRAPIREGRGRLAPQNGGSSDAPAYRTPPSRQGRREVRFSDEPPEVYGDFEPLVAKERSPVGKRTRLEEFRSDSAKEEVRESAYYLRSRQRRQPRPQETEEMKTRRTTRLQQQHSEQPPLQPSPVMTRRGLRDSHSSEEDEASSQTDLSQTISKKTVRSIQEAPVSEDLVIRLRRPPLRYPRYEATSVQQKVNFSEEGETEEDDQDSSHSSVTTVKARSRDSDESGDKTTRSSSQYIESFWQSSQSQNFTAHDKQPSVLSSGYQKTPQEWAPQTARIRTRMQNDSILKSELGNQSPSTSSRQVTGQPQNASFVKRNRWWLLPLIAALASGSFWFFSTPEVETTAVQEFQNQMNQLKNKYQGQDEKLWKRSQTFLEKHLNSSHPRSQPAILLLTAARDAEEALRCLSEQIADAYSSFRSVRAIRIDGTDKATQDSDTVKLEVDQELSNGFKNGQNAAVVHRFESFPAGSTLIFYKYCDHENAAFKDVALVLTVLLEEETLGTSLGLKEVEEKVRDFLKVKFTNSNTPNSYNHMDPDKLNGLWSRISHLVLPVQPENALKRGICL

[20] = target: Alpha-bungarotoxin (Bungarus multicinctus) (UniProt P60615); experiment: alpha-bungarotoxin binders on microarray, profiling panel, artefact control for SMM control protein annotation, biochemical, small-molecule microarray, Alexa647 label, 635/667 nm fluorescence (AID 1117); settings: alpha-BTX-A647 binding fluorescence, higher = more signal
Sequence of Alpha-bungarotoxin (Bungarus multicinctus) (P60615 whole entry, looked up): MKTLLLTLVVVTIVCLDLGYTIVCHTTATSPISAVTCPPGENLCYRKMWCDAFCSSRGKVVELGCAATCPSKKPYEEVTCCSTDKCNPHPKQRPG

| SMILES | composite z-score [1] | composite z-score [2] | composite z-score [3] | z-score [4] | composite z-score [5] | composite z-score [6] | composite z-score [7] | composite z-score [8] | composite z-score [9] | composite z-score [10] | composite z-score [11] | z-score [12] | composite z-score [13] | composite z-score [14] | composite z-score [15] | composite z-score [16] | composite z-score [17] | composite z-score [18] | composite z-score [19] | composite z-score [20] |
| --- | --- | --- | --- | --- | --- | --- | --- | --- | --- | --- | --- | --- | --- | --- | --- | --- | --- | --- | --- | --- |
| CC[C@@H]1C=C(C(=O)O)[C@H](c2ccc(OC)cc2)N1S(=O)(=O)c1ccc(C)cc1 | 1.05 | -0.0814 | 0.118 | 0.603 (inactive) | -0.0657 | -1.06 | -0.675 | 0.0479 | -0.188 | 0.615 | -0.875 | -0.619 | -0.495 | 0.15 | 0.0583 | -0.154 | -0.221 | -0.209 | 0.076 | 0.0708 |
| O=C1OCCC=C[C@H]2OC34C=CCN(c5ccc6ccccc6c5)C(=O)[C@H]3N(CCO)C(=O)[C@@H]4C12 (stereo not given in full) | 1.89 | -0.886 | -0.465 | -0.502 (inactive) | -0.0326 | -0.327 | -0.405 | -0.114 | -0.951 | -0.666 | -0.988 | -0.07 | -0.277 | -0.237 | -0.419 | -0.219 | -0.383 | -0.453 | 0.468 | 0.0797 |
| [N-]=[N+]=Nc1ccccc1[C@H]1OC(c2ccc(OCCCO)cc2)=N[C@@]1(Cc1ccccc1)C(=O)NCC(O)CO (stereo not given in full) | 0.315 | 0.78 | 0.981 | -0.562 (inactive) | -0.0795 | 0.0637 | -0.942 | -0.283 | -0.535 | 0.647 | 1.38 | -1.29 | -1.04 | 1.04 | 1 | 0.119 | 0.257 | 0.0005 | 1.5 | 1.57 |
| CCOc1cc(C(O)C2C=CC3C(=O)N(c4ccccc4)C(=O)C3N2Nc2ccccc2F)ccc1O (stereo not given) | 1.53 | 1.42 | 0.762 | 0.101 (inactive) | 0.208 | -0.186 | 0.232 | -0.271 | -0.344 | 0.604 | 0.357 | -0.299 | -0.325 | 0.182 | 0.479 | 0.302 | 0.536 | 1.71 | -0.321 | 0.762 |
| COCCOC(=O)N1C(=O)[C@@]2(c3cc(C#Cc4ccc(OC)cc4)ccc31)[C@H](c1ccc(OCCO)cc1)N1[C@H](c3ccccc3)[C@H](c3ccccc3)OC(=O)[C@H]1[C@@H]2C(=O)NC[C@H](O)c1ccccc1 | 1.38 | 0.92 | 0.537 | -0.279 (inactive) | 1.16 | 1.27 | 0.696 | 0.475 | 0.473 | 0.961 | 1.12 | -1.69 | 1.25 | 1.15 | 0.842 | 0.0078 | -0.273 | 0.338 | 0.851 | 1.4 |
| COc1ccc([Si](C)(C)[C@H]2[C@H](CC(=O)N3Cc4ccccc4C[C@H]3CO)O[C@@]3(C(=O)N(C)c4ccccc43)[C@@H]2C)cc1 | 1.52 | -0.127 | -0.431 | -2.06 (inactive) | 0.891 | 1.29 | 1.01 | 1.4 | 1.53 | 1.58 | 1.42 | -4.34 | 0.77 | 0.125 | -1.29 | -0.124 | -0.0146 | -0.299 | 0.712 | 2.48 |
| COC(=O)[C@@]1(Cc2ccc(F)cc2)[C@H]2c3cc(C(=O)N(C)C)n(C)c3C[C@H]2CN1C(=O)c1ccccc1 | 0.0911 | 0.903 | 0.885 | -0.84 (inactive) | 0.414 | -0.489 | -0.286 | -0.125 | -0.615 | 0.468 | 0.0469 | -0.275 | -0.21 | 1.1 | 0.815 | 0.0095 | 0.705 | 1.01 | 0.509 | 0.0278 |
| CC(C)N1C(=O)C[C@@](C(=O)NCCN2CCOCC2)(c2ccc([N+](=O)[O-])cc2)[C@H]1c1ccc(CO)cc1 | 1.88 | -0.477 | 0.447 | -0.286 (inactive) | -0.945 | -0.175 | -1.12 | -0.854 | -1.03 | 0.16 | -0.0369 | 0.323 | -1.07 | -0.701 | -0.272 | -0.298 | -0.221 | -0.478 | 2.15 | -0.418 |
| CN1C(=O)[C@@H]2[C@@H](CC(COc3ccccc3)=C3[C@@H](CCc4ccccc4)OB(O)C[C@@H]32)C1=O | 1.11 | -0.003 | 0.0414 | 0.341 (inactive) | 0.311 | -0.557 | -0.133 | 0.128 | 0.109 | 0.515 | -0.0599 | -0.595 | -0.194 | 0.0212 | 0.662 | -0.156 | 0.691 | -0.0172 | 0.0197 | 1.4 |
| Cc1ccc(S[C@]2(C(=O)NCc3ccccc3)CC(=O)N(Cc3ccccc3C(F)(F)F)[C@@H]2c2ccc(CO)cc2)cc1 | 0.537 | 0.0191 | 0.984 | -0.284 (inactive) | -0.915 | -1.13 | -1.22 | -1.28 | -1.72 | 0.242 | -0.0905 | -1.46 | -1.86 | -0.488 | 0.272 | -0.0778 | -0.221 | 0.381 | 0.328 | -0.191 |
| CC(C)=C1C(=O)C(c2ccccc2)=C2CN3C(=O)N(CCc4ccccc4)C(=O)[C@]3(C)[C@H]21 | 1.27 | 0.915 | 1.13 | 1.15 (inactive) | 0.139 | -0.701 | -0.276 | -0.0755 | -0.538 | 1.02 | 0.186 | -0.44 | -0.245 | 1.16 | 0.0844 | 0.0825 | 0.748 | 0.794 | 0.149 | 0.196 |

— PubChem BioAssay
